Among all 340,000 compounds or so, about 2,100 (0.62%) were called active.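 How the source made its calls: active means first-screen hits whose inhibition reached a set limit at any dose in the follow-up dose series; inconclusive means inhibition above the set first-screen limit but never retested; inactive means the rest.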 Not all results are given here. Entries with a potency or affinity are not part of this list.
Each compound was assayed against Rac GTPase-activating protein 1 (Homo sapiens) (UniProt Q9H0H5) (assay: MgcRacGAP GTPase-activating activity inhibitors, confirmation, biochemical, ADP Hunter fluorescence, primary and confirmatory (AID 624330;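 further: fluorescence reports GDP produced by GAP-driven GTP hydrolysis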)). Details: MgcRacGAP-stimulated Rac1 GTP hydrolysis, at 30 µM, stronger effect = higher value, GST-tagged Rac1 F28L mutant substrate.
Sequence of Rac GTPase-activating protein 1 (Homo sapiens) (Q9H0H5 whole entry, looked up): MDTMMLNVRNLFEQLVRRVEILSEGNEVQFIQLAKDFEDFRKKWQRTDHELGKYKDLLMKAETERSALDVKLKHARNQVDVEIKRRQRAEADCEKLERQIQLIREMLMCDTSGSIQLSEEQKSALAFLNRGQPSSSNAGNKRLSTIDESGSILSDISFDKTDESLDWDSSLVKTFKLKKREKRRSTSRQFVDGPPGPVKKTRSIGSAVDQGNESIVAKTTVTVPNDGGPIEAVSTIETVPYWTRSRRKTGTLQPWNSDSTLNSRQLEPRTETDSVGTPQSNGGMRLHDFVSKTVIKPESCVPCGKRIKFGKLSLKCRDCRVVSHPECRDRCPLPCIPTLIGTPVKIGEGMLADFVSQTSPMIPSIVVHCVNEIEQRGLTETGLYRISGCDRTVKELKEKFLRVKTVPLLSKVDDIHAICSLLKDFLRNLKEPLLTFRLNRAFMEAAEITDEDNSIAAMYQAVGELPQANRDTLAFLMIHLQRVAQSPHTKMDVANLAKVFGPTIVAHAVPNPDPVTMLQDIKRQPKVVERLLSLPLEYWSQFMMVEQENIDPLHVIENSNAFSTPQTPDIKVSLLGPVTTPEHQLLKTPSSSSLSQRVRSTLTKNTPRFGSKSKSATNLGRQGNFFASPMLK

inhibition, inactive:
COc1ccc(N=Cc2ccccc2O)cc1 7.18%
Cc1cc(O)c(C=Nc2ccc(N3CCOCC3)cc2)c(C)c1Cl 24.8%
CCN(CC)c1ccc(C=Nc2ccc(N(C)C)cc2)c(O)c1 19.7%
CCOc1ccc(N=Cc2ccccc2O)cc1 4.12%
Cn1c(O)c(C=Nc2ccc(N3CCOCC3)cc2)c(=O)n(C)c1=S 10.4%
O=[N+]([O-])c1cc(Br)c(O)c(C=Nc2ccc(N3CCOCC3)cc2)c1 54.6%
Cc1ccc(N=Cc2ccc(O)cc2O)cc1F 2.37%
Oc1ccc(N=Nc2cccc(Cl)c2)cc1C=Nc1ccc(N2CCOCC2)cc1 7.02%
CS(=O)(=O)c1ccc(Cl)c(NC(=O)COC(=O)CNC(=O)c2ccccc2)c1 6.09%
O=C(Cc1cccc(F)c1)Nc1ccc2c(c1)CCC2 6.98%
C=C(c1ccccc1Cl)[n+]1ccccc1 -11.7%
N#CCCN(Cc1cccnc1)C(=S)NC(=O)c1ccco1 5.92%
O=C(OCC(=O)N1CCCC1)c1c(Cl)ccc(Cl)c1Cl -3.47%
Cc1nc(C(=O)N(C)C)nn1-c1cc(Cl)ccc1Cl 9.33%
Cc1ccc(-n2c(C(C)C)nc3oc4ccccc4c(=O)c3c2=O)cc1 0.93%
Oc1ccc(Br)cc1C=Nc1ccc(Cl)cc1 8.07%
Oc1ccc(Br)cc1/C=N/N1CCCCC1 6.18%
Cc1cc(C)cc(NC(=O)c2cccc(NC(=O)c3ccco3)c2)c1 -0.13%
O=C(Nc1cccc(NC(=O)c2ccco2)c1)c1cccc(Br)c1 7.43%
COc1ccccc1NC(=O)c1oc2ccccc2c1NC(=O)C1CC1 1.66%
CCn1c(=O)c(C(=O)CN(C)Cc2ccc(F)cc2)c(N)n(Cc2ccccc2)c1=O 5.49%
CCOc1ccc(CN(C)CC(=O)c2c(N)n(Cc3ccccc3)c(=O)n(CC)c2=O)cc1OC 5.23%
Cc1cccc(NC(=O)c2nc[nH]c2C(=O)N[C@@H](CC(C)C)C(=O)OCc2ccccc2)c1 5.96%
Cc1cc(C)cc(NC(=S)N2CCC(C(=O)c3ccc(F)cc3)CC2)c1 -15.2%
CC(C)CN(C(=O)c1cc2ccccc2o1)c1c(N)n(CC(C)C)c(=O)[nH]c1=O 7.89%
Cc1nn(-c2ccccc2)c(C)c1NC(=O)COC(=O)CCOc1ccccc1 2.57%
CC(=O)Nc1ccc(N/C=C2/CCCC2=O)cc1 14.8%
Cc1ccc(N/C=C2\CCCCC2=O)c(C)c1 5.15%
CCCCC(CC)C(=O)Nc1ccc(Nc2ccccc2)cc1 (configuration not stated) 22.3%
COCC(=O)Nc1ccc(Nc2ccccc2)cc1 15.4%
c1ccc(Nc2ccccc2)cc1 3.58%
CCC(CC)C(=O)Nc1ccc(Nc2ccccc2)cc1 28%
O=C(O)CCC(NS(=O)(=O)c1ccc(N2CCCC2=O)cc1)C(=O)O (configuration not stated) -1.24%
CCOc1ccc(S(=O)(=O)N2CCN(C(=O)c3cc(-c4ccccc4)nn3-c3ccccc3)CC2)cc1 6.52%
CNC(=O)C(=O)Nc1ccc2c(c1)N(S(=O)(=O)c1cccs1)CCC2 4.61%
CN(CCCC1CCCC1)C(=O)c1cc(COc2c(F)cccc2F)on1 7.43%
C[n+]1ccccc1/C=C/c1ccc(F)c(F)c1 9.42%
CCOc1cc(/C=C/c2cccc[n+]2C)ccc1OCC(=O)Nc1ccc(C)cc1 7.44%
Cc1ccc(CS(=O)Cc2ccc(C(=O)N3CCN(c4ccccn4)CC3)o2)cc1 (configuration not stated) 9.12%
COc1ccc2cc[nH]c2c1 6.12%
COc1cc2[nH]ccc(=O)c2cc1OC 1.14%
Nc1[nH][nH]c(=O)c1N=Nc1ccc2c(c1)OCO2 19.5%
Nc1n[nH]c(N)c1N=Nc1ccc(F)cc1 12.4%
Cc1ccccc1-n1c(SCC(=O)c2c(N)n(C3CC3)c(=O)[nH]c2=O)nnc1N1CCOCC1 4.29%
CC1(C)CC(=O)C(C(C2=C(O)CC(C)(C)CC2=O)c2cccnc2)C(=O)C1 (configuration not stated) 12%
CCCC(C1=C(O)CC(C)(C)CC1=O)C1C(=O)CC(C)(C)CC1=O (configuration not stated) 8.39%
CC1(C)CC(=O)C(C(C2=C(O)CC(C)(C)CC2=O)c2cccc(O)c2)C(=O)C1 (configuration not stated) 7.97%
CC1(C)CC(=O)C(C(C2=C(O)CC(C)(C)CC2=O)c2ccc(Cl)c([N+](=O)[O-])c2)C(=O)C1 (configuration not stated) -0.37%
CC1(C)CC(=O)C(C(C2=C(O)CC(C)(C)CC2=O)c2ccco2)C(=O)C1 (configuration not stated) 29%
COc1cccc(C(C2=C(O)CC(C)(C)CC2=O)C2C(=O)CC(C)(C)CC2=O)c1 (configuration not stated) -5.78%
CC1(C)CC(=O)C(C(C2=C(O)CC(C)(C)CC2=O)c2ccc([N+](=O)[O-])cc2)C(=O)C1 (configuration not stated) 10.9%
CC1(C)CC(=O)C(Br)=C(O)C1 -4.56%
CC[C@@]1(C(=O)OC)N[C@H](CN(C)C(=O)COC)[C@@H]2C(=O)N(C)C(=O)[C@@H]21 6.93%
CC1CC(C)CN(CCCCOc2ccc([N+](=O)[O-])cc2)C1 (configuration not stated) 19.1%
CCOC(=O)C1=C(C)NC(=O)NC1/C=C\c1ccccc1 (configuration not stated) 15.6%
CCOc1ccc(CCNC(=O)C2=C(C)C(=O)OC23CCC(C)CC3)cc1 (configuration not stated) 8.86%
CN1CCN(c2ccc(NC(=S)NC(=O)c3cccc4c(Cl)cccc34)cc2)CC1 9.96%
CCCCNS(=O)(=O)c1cc2c3c(c1)CCN3C(=O)CC2 10.4%
COc1ccc(S(=O)(=O)NCc2cn3c(C)csc3n2)cc1F 7.58%
CN(Cc1nc2ccccc2c(=O)[nH]1)C(=O)COc1ccccc1Cc1ccccc1 4.16%
O=C1C(=Cc2ccccc2[N+](=O)[O-])Cc2ccccc21 5.54%
CNc1ccc(/C=C2\COc3ccccc3C2=O)cc1[N+](=O)[O-] 9.69%
Cc1cc2oc(=O)c(CC(=O)NCCCO)c(C)c2c2occ(C(C)(C)C)c12 4.92%
CCOc1cc(/C=N/NC(=O)c2cccnc2)ccc1OCC(N)=O 3.29%
O=C(OCc1nnc(-c2ccccc2)o1)c1cn(-c2ccccc2)nc1-c1ccccc1 4.52%
OC1CCN(Cc2cccc3ccccc23)CC1 14.2%
O=C1CC(c2cccs2)c2ccc3ccccc3c2N1 (configuration not stated) 6.36%
COc1ccc(-c2nnn(CC(=O)NCCc3c[nH]c4ccccc34)n2)cc1OC 7.85%
COc1cc(/C=C2/C(=O)NN(c3ccccc3)C2=O)cc(Br)c1O 23.7%
COc1cc(/C=C2/C(=O)NN(c3ccc(F)cc3)C2=O)cc(Cl)c1O 20.4%
COc1cccc(C2=CC(=O)C[C@H](c3ccc4c(c3)OCO4)C2)c1OC 6.37%
Cc1cc(=O)cc(C)n1-c1ccc(Cl)cc1 5%
O=c1c2cc([N+](=O)[O-])ccc2sn1-c1ccccc1 17.4%
O=c1c2ccccc2sc2ccc(Cl)cc12 5.89%
Cc1nn(-c2ccc(Cl)cc2Cl)c(=O)c2ccccc12 -1.03%
CC1=CC(C)(C)N(C)C(=O)N1c1ccc(Cl)cc1 6.14%
O=c1c2ccccc2sn1-c1ccc(S(=O)(=O)N2CCCCC2)cc1 10.2%
O=c1c2ccccc2ncn1-c1cccc(Cl)c1 5.62%
O=c1c2ccccc2cnn1-c1ccc(Cl)cc1 1.97%
O=c1c2cnn(-c3ccccc3)c2ncn1Cc1ccccc1F 7.32%
CC(=O)c1ccc(-c2nnc(CCC(=O)N3CCCC(C(=O)CC(C)C)C3)o2)s1 (configuration not stated) 9.2%
CCn1c(SCC(=O)NCCOC)nc2sc3c(c2c1=O)CCCC3 6.34%
CC1CCCCC1NC(=O)CCn1c(=O)sc2ccccc21 (configuration not stated) 12.2%
CN(CC(=O)Nc1ccc(N2CCOCC2)cc1)CC(=O)Nc1ccccc1C#N 6.72%
O=c1oc2cc(Br)ccc2n1Cc1ccccc1 13.7%
CCc1nnc(NC(=O)c2cccc(S(=O)(=O)N3CCCCC3)c2)s1 10.2%
COC(=O)Cc1c(O)ccn(CCc2ccc(OC)c(OC)c2)c1=O 5.94%
Cc1ccc(S(=O)(=O)N2C[C@@H](C)[C@]3(C2)[C@H](O)[C@H](OC(=O)NC2CCCC2)C[C@H]2C(=O)N(c4ccccc4)C(=O)[C@H]23)cc1 15.8%
CSc1nc2c(C)c(C)c(C)c(C)c2[nH]1 2.42%
CCOC(=O)N1CCN(C(=O)CC(C(=O)N2CCc3ccccc32)n2ccnc2)CC1 (configuration not stated) 4.9%
O=C(COc1ccc2c3c(c(=O)oc2c1)CCCC3)NCCN1CCOCC1 1.04%
COC(=O)C1=C(O)/C(=C/c2ccc(OCC(=O)Nc3ccc(OC)cc3)cc2)N=C1C 6.48%
CCOC(=O)C1=C(O)/C(=C\c2ccc(OC)c(OC)c2)N=C1C -1.28%
COC(=O)C1=C(O)/C(=C/c2cccc(OC)c2O)N=C1C 28.1%
CCOC(=O)C1=C(O)/C(=C/c2cc(OC)c(OC)c(OC)c2)N=C1C 2.56%
CCOC(=O)C1=C(O)/C(=C\c2cccc(OC)c2)N=C1C 7.59%
COC(=O)C1=C(O)/C(=C\c2sccc2C)N=C1C 10.9%

From PubChem BioAssay AID624330 (Southern Research Specialized Biocontainment Screening …, 2012)
